SKKanGAS inh = SKKanGAS growth inhibition; inhibition, % at 7.5 µM; S. pyogenes SKKanGAS, kanamycin growth, BacTiter-Glo, 6 h; 300,000 tested, 1.3% active;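 active means mean replicate score, as percent of positive control median, at least 50; inconclusive means mean below 50 but one replicate at or above 50; inactive means mean and every replicate below 50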;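 further: strain carries kanamycin resistance gene driven by streptokinase promoter and grows in 40 µg/ml kanamycin; loss of luminescence reflects streptokinase promoter inhibition or plain growth inhibition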
Mdm2 MdmX PPI = human Mdm2/MdmX binding inhibition. O15151+Q00987. SaOS-2 split-luciferase Mdm2/MdmX complementation, luminescence. inhibition, % at 8 µM. 330,000 tested, 3% active. AID 485346;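 active means inhibition of at least 50% at 8 µM in the primary screen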
Target sequence (O15151 whole entry, looked up): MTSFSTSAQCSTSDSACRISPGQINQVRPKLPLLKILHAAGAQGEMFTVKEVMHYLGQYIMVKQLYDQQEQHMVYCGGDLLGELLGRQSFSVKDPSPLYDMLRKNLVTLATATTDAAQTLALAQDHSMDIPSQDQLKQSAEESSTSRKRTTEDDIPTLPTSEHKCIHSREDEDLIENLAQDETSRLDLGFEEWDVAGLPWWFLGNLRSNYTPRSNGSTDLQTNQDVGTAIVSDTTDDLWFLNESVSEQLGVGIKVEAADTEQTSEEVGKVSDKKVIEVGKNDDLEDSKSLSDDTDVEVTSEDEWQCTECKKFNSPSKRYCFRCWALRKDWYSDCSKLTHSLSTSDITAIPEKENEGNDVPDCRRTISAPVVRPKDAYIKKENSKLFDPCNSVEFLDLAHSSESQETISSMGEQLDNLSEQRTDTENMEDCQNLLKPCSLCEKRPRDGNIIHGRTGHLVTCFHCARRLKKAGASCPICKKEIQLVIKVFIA
Target sequence (Q00987 whole entry, looked up): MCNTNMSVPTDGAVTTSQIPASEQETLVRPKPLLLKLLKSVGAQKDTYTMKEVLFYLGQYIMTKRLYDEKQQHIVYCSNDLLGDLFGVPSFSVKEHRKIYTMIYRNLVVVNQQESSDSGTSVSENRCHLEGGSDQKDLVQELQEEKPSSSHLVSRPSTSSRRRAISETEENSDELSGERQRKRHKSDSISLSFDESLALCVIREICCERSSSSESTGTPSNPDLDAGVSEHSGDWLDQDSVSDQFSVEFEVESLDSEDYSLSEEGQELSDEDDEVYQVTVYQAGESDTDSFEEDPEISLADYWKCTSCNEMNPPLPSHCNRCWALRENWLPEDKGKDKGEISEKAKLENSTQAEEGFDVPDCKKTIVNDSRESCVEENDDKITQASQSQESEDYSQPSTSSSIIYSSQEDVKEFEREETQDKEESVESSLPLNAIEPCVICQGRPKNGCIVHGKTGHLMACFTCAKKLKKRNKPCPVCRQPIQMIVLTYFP
MPTP inh = inhibitors of mitochondrial permeability transition pore. isolated mouse mitochondria, Ca2+ swelling absorbance, 30 min. inhibition, % at 10 µM. 360,000 tested, 1.4% active. AID 602449;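 active means inhibition of 50% or more, scaled per plate between neutral and stimulator controls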
CSC inhib = blocks cancer stem cells. cancer stem cell-like cells viability, luminescence. inhibition, % at 7.5 µM. 300,000 tested, 1.1% active; in the data active means inhibition above about 75%; inconclusive means no clear call, values can overlap the other calls; tested in HMLE shEcad cells
Beta apoptosis = beta cell apoptosis inhibition; INS-1E cytokine-induced death, ATP luminescence, 48 h; percent of positive-control rescue, neutral wells zero; protection from apoptosis, % (concentration not given with the values); 300,000 tested, 0.8% active; AID 435005;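 active means Every replicate reaches about 75%, or at least half do and their mean reaches it too, limit read from the data; inconclusive means At least half of replicates reach the limit but their mean does not; inactive means Under half of replicates reach the limit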;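 further: higher means more ATP so stronger rescue from cytokine killing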
NR3A LBD binder = modulators (binders) of human NR3A ligand-binding domain; NR3A LBD differential scanning fluorimetry, Tm shift; 0% = protein alone, 100% = glycine-bound protein; Tm shift relative to glycine control, % at 25 µM; 340,000 tested, 2.5% active;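 active means melting temperature shift of at least 10% of the positive control shift, at one fixed dose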
Large screens that a line does not name were inactive. Most compounds without a hit are left out; they make up all but 6.9% or so of the library.

CCOC(=O)C(c1c(O)c2ccccc2oc1=O)c1c(O)c2ccccc2oc1=O	none (no result: SKKanGAS inh, Mdm2 MdmX PPI, CSC inhib, Beta apoptosis, NR3A LBD binder)
COCCCNC(=O)c1c(NC(=O)c2ccccc2Cl)n(Cc2ccccc2)c2nc3ccccc3nc12	none
CC1=CP(=O)(Oc2ccc([N+](=O)[O-])cc2)CC1 (configuration not stated)	none (no result: SKKanGAS inh, Mdm2 MdmX PPI, CSC inhib, Beta apoptosis, NR3A LBD binder)
Cc1cc(N(CCCl)CCCl)ccc1C=Cc1ccncn1	none (no result: SKKanGAS inh, Mdm2 MdmX PPI, CSC inhib, Beta apoptosis)
c1ccc(N2[C@@H]3CC[C@H]2c2ccncc2C3)cc1	none (no result: SKKanGAS inh, Mdm2 MdmX PPI, CSC inhib, Beta apoptosis, NR3A LBD binder)
O=C(Nc1ccc(C(F)(F)F)cc1)c1cccn(Cc2ccc3c(c2)OC(F)(F)O3)c1=O	CSC inhib 90, NR3A LBD binder 25
CN(C)C(=S)SSC(=S)N(C)C	NR3A LBD binder 19 (no result: Mdm2 MdmX PPI)
Clc1ccc(Cn2ccnc2)cn1	none
CCN(CC)CCCN=Cc1c(O)n(-c2cccc(C)c2C)c(=O)[nH]c1=O	NR3A LBD binder 11
COc1cccc2c1cc([N+](=O)[O-])c1c(C(=O)O)cc3c(c12)OCO3	none (no result: SKKanGAS inh, Mdm2 MdmX PPI, CSC inhib, Beta apoptosis)
Oc1cc(O)cc(/C=C/c2ccc(O)cc2O)c1	NR3A LBD binder 11 (no result: SKKanGAS inh)
CCC(C)n1c(O)c(/C=N/NC(=O)c2ccncc2)c(=O)[nH]c1=S (configuration not stated)	SKKanGAS inh 91
CCCNC(=O)N1[C@H]2CC[C@@H]1C(C(=O)OC)=C(c1ccc(Cl)c(C(F)(F)F)c1)C2	NR3A LBD binder 24 (no result: SKKanGAS inh)
Cc1ccc(-c2cc(-c3ccc(C)cc3)[n+](-c3ccc(C(=O)[O-])cc3)c(-c3ccc(C)cc3)c2)cc1	SKKanGAS inh 78, Beta apoptosis 98
CCC(C)n1c(O)c(/C=N/Nc2ccccc2)c(=O)[nH]c1=S (configuration not stated)	SKKanGAS inh inconclusive, CSC inhib 83
O=C(NC1CONC1=O)OCC(Cl)(Cl)Cl (configuration not stated)	CSC inhib 77
CCC(C)n1c(O)c(C=NCCc2ccccc2)c(=O)[nH]c1=S (configuration not stated)	none
CC(C)OCC(O)CN1CC2C[C@@H](C1)Cn1c2cccc1=O (some centres not stated)	none
CCN(CC)c1ccc(/C=C2\C(=O)NC(=O)N(Cc3ccco3)C2=O)cc1	NR3A LBD binder 24
CCn1c(=O)n(CC)c2cc([N+](=O)[O-])c(N3CCNCC3)cc21	none
CCn1c(O)c(/C=N/NC(=O)c2ccncc2)c(=O)[nH]c1=S	none
CCN(CC)c1ccc(/C=C2/C(=O)NC(=O)N(CC3CCCO3)C2=O)cc1 (configuration not stated)	none
O=C(Nc1cccc(C(F)(F)F)c1)c1cccn(Cc2ccc3c(c2)OC(F)(F)O3)c1=O	NR3A LBD binder 25
O=C(N/N=C/c1c(O)n(Cc2ccc(F)cc2)c(=S)[nH]c1=O)c1ccncc1	SKKanGAS inh 101
CCC(C)OC(=O)c1c(N)n(Cc2cccs2)c2nc3ccccc3nc12 (configuration not stated)	none
NC(=O)c1ccc(N)nc1	none (no result: SKKanGAS inh, Mdm2 MdmX PPI, CSC inhib, Beta apoptosis)
Nc1c(C(=O)OCc2ccccc2)c2nc3ccccc3nc2n1Cc1cccs1	SKKanGAS inh 56, NR3A LBD binder 14
O=[N+]([O-])c1ccc(C[n+]2c(-c3ccccc3)cc(-c3ccccc3)cc2-c2ccccc2)cc1	none
CC(C)Oc1cccc(NC(=O)c2cccn(Cc3ccc4c(c3)OC(F)(F)O4)c2=O)c1	none
O=c1[nH]c(CN2CC=C(c3ccccc3)CC2)nc2cc(C(F)(F)F)ccc12	none
O=c1[nH]c(CN2CC=C(c3ccccc3)CC2)nc2scc(-c3ccccc3)c12	SKKanGAS inh 64, CSC inhib 81
Clc1ccc(CCC(Cn2ccnc2)Sc2c(Cl)cccc2Cl)cc1 (configuration not stated)	CSC inhib 86 (no result: SKKanGAS inh)
Cc1cc(-c2ccccc2)cc(C)[n+]1Cc1ccccc1	Beta apoptosis 109
Cc1ccc(-n2nc(C)c(C3C(C#N)=C(N)Oc4c3c(=O)oc3ccccc43)c2Cl)cc1 (configuration not stated)	SKKanGAS inh 119 (no result: Mdm2 MdmX PPI, MPTP inh, CSC inhib, Beta apoptosis, NR3A LBD binder)
C=CCOC(=O)N1Cc2ccccc2-n2nncc2C1	none (no result: SKKanGAS inh, Mdm2 MdmX PPI, CSC inhib, Beta apoptosis, NR3A LBD binder)
C[C@@H]1CN([C@H](C)CO)C(=O)CCCn2nncc2CO[C@@H]1CN(C)C(=O)Oc1cccc2ccccc12	none (no result: SKKanGAS inh, Mdm2 MdmX PPI, CSC inhib, Beta apoptosis, NR3A LBD binder)
COC(=O)C1=C(c2ccc(Cl)c(C(F)(F)F)c2)C[C@@H]2CC[C@H]1N2C(=O)NCC1CC1	none (no result: SKKanGAS inh)
COCCNC(=O)c1c(NC(=O)c2ccco2)n(Cc2ccccc2)c2nc3ccccc3nc12	SKKanGAS inh 68 (no result: NR3A LBD binder)
